According to PubChem BioAssay (Tox21):
Where “and” joins values, the source holds several entries; their conditions need not be identical. Equal entries are not always repeated. Inconclusive results are not listed. Where a structure was tested more than once in an assay, its records may differ in their call. Calls of active or inactive are those of the source. Unless noted, calls follow the shape of the dose curve; as a rule, active = well fitted curve in the direction sought with a large enough effect in the repeat runs; inconclusive = weak or mixed curves; inactive = no such curve, though single readings can be large; an effect the other way counts as inactive or inconclusive.

Key:
[1] = qHTS assay to identify small molecule agonists of the hypoxia (HIF-1) signaling pathway - cell viability counter screen (AID 1224844; calls by dose curve; also: nearly all actives have a fitted effect of over 50% in size; also: potency is read from the fitted curve at half-maximal effect)
Procedure, shortened: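 Multiplexed with the HRE beta-lactamase assay, this viability read used CellTiter-Glo luminescence (30 min, RT) on HRE-bla ME-180 cells treated 17 hrs with compounds in 0.5% dialyzed FBS medium.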

[2] = qHTS assay to identify small molecule agonists of H2AX (AID 1224845; active = well fitted activation curve with a large enough effect in the signal ratio in the repeat runs, not every such curve was filed as active; the % refers to the signal ratio)
Procedure, shortened: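 Phospho-H2AX Ser139 measured by HTRF (ex 320 nm; em 665 and 620 nm) after 24 hr antibody incubation. Compounds, 15 concentrations, 0.76% DMSO, were applied to CHO-K1 cells for 3hr at 37C before lysis.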

[3] = qHTS assay to identify small molecule agonists of the hypoxia (HIF-1) signaling pathway (AID 1224846; active = well fitted activation curve with a large enough effect in the signal ratio in the repeat runs, not every such curve was filed as active; the % refers to the signal ratio)
Procedure, shortened: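 Hypoxia-pathway activation was scored as increased beta-lactamase from an HRE-controlled reporter in ME-180 cells; plated at 2,000 cells per well with 0.5% dialyzed FBS, they were exposed 17 hrs to compounds and then given CCF4-AM.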

[4] = qHTS assay to identify small molecule agonists of H2AX - cell viability counter screen (AID 1224847; calls by dose curve; also: top concentration of the series differs between compounds; nearly all actives have a fitted effect of over 30% in size)
Procedure, shortened: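 Wild-type CHO-K1 cells (10% FBS medium) were plated overnight at 37C, exposed to compounds at 15 concentrations for 3 hr at 37C (0.76% DMSO final), and viability was read as CellTiter-Glo luminescence after 30 min at room temperature.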

[5] = qHTS assay to identify small molecule antagonists of the estrogen related receptor (ERR) signaling pathway from Tox21 library (AID 1224848); also: nearly all actives have a fitted effect of over 50% in size; also: potency is read from the fitted curve at half-maximal effect
Procedure, shortened: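 Antagonist-mode screen of the Tox21 10K library in an NTP-provided ERR reporter cell line; 18 h compound exposure at 37 C, luminescence measured with ONE-Glo.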

[6] = qHTS assay to identify small molecule agonists of the estrogen related receptor (ERR) signaling pathway from Tox21 library (AID 1224849; calls by dose curve; also: nearly all actives have a fitted effect of over 15% in size); details: ERR reporter cell line, ONE-Glo luciferase, 18 h
Procedure, shortened: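 Six hours post-seeding at 37 C/5% CO2, ERR cells receive DMSO-solubilised compounds; after 18 h at 37 C, ONE-Glo reagent is applied and luminescence recorded.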

[7] = qHTS RealTime-Glo MT Cell Viability Assay in HepG2 cells - 24 hour (AID 1224867); also: nearly all actives have a fitted effect of over 50% in size
Procedure, shortened: (§1)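 Cell number in HepG2 cultures estimated from NanoLuc luminescence generated by metabolic reduction of a prosubstrate by living cells. The homogeneous, nonlytic format allowed repeated reads at 0, 8, 16, 24, 32 and 40 h of compound exposure.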

[8] = qHTS RealTime-Glo MT Cell Viability Assay in HEK293 cells - 32 hour (AID 1224868); also: nearly all actives have a fitted effect of over 50% in size; also: potency is read from the fitted curve at half-maximal effect
Procedure, shortened: (§2)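 Homogeneous bioluminescent viability format in HEK293 cells (600 cells/well). Following 5 h at 37 C/5% CO2, 23 nL compound was pintooled; the signal was measured repeatedly during 40 h incubation.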

[9] = A CellTox Green Cytotoxicity Assay to monitor cytotoxicity in HEK293 cells - 0 hour (AID 1224869); also: nearly all actives have a fitted effect of over 50% in size
Procedure, shortened: (§3)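 Seeding of HEK293 cells together with cytotoxicity dye preceded a 5 h incubation at 37 C/5% CO2. Test compounds in DMSO were then added and fluorescence monitored across 40 h.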

[10] = qHTS RealTime-Glo MT Cell Viability Assay in HepG2 cells - 40 hour (AID 1224870); also: nearly all actives have a fitted effect of over 50% in size; also: potency is read from the fitted curve at half-maximal effect
Procedure, shortened: (§4)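 Real-time viability: cells seeded at 600 per well together with NanoLuc and cell-permeant prosubstrate, compounds added after 5 h incubation. Luminescence tracked at 0, 8, 16, 24, 32 and 40 h of exposure.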

[11] = A CellTox Green Cytotoxicity Assay to monitor cytotoxicity in HEK293 cells - 40 hour (AID 1224871); also: nearly all actives have a fitted effect of over 45% in size; also: potency is read from the fitted curve at half-maximal effect
Procedure, shortened: as §3

[12] = qHTS RealTime-Glo MT Cell Viability Assay in HEK293 cells - 16 hour (AID 1224872); also: nearly all actives have a fitted effect of over 50% in size; also: potency is read from the fitted curve at half-maximal effect
Procedure, shortened: as §2

[13] = qHTS RealTime-Glo MT Cell Viability Assay in HepG2 cells - 8 hour (AID 1224873); also: nearly all actives have a fitted effect of over 55% in size
Procedure, shortened: as §4

[14] = A CellTox Green Cytotoxicity Assay to monitor cytotoxicity in HEK293 cells - 24 hour (AID 1224875); also: nearly all actives have a fitted effect of over 45% in size
Procedure, shortened: as §3

[15] = A CellTox Green Cytotoxicity Assay to monitor cytotoxicity in HepG2 cells - 16 hour (AID 1224876); also: nearly all actives have a fitted effect of over 45% in size; also: potency is read from the fitted curve at half-maximal effect
Procedure, shortened: (§5)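 Nonlytic assay: viable cells exclude the dye, so fluorescence scales with cell death. HepG2 at 600 cells/well, compounds added after 5 h, signal read across 40 h.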

[16] = qHTS RealTime-Glo MT Cell Viability Assay in HepG2 cells - 32 hour (AID 1224877); also: nearly all actives have a fitted effect of over 55% in size; also: potency is read from the fitted curve at half-maximal effect
Procedure, shortened: as §1

[17] = A CellTox Green Cytotoxicity Assay to monitor cytotoxicity in HepG2 cells - 24 hour (AID 1224878); also: nearly all actives have a fitted effect of over 45% in size; also: potency is read from the fitted curve at half-maximal effect
Procedure, shortened: as §5

[18] = A CellTox Green Cytotoxicity Assay to monitor cytotoxicity in HepG2 cells - 40 hour (AID 1224879); also: nearly all actives have a fitted effect of over 40% in size; also: potency is read from the fitted curve at half-maximal effect
Procedure, shortened: as §5

[19] = qHTS RealTime-Glo MT Cell Viability Assay in HEK293 cells - 40 hour (AID 1224874); details: RealTime-Glo luminescence; max response: stronger effect = lower value; also: nearly all actives have a fitted effect of over 50% in size; also: potency is read from the fitted curve at half-maximal effect
Procedure, shortened: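 Tox21 screen in HEK293 using RealTime-Glo MT chemistry, with cells and reagent co-dispensed. Luminescence proportional to viable cell number was captured at intervals during 40 h compound exposure at 37 C.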

[20] = molecular target: Thyrotropin receptor (Homo sapiens) (UniProt P16473); experiment: qHTS assay to identify small molecule agonists of the thyroid stimulating hormone receptor (TSHR) signaling pathway (AID 1224843; calls by dose curve; also: nearly all actives have a fitted effect of over 45% in size)
Chain of Thyrotropin receptor (Homo sapiens) (P16473 whole entry, looked up): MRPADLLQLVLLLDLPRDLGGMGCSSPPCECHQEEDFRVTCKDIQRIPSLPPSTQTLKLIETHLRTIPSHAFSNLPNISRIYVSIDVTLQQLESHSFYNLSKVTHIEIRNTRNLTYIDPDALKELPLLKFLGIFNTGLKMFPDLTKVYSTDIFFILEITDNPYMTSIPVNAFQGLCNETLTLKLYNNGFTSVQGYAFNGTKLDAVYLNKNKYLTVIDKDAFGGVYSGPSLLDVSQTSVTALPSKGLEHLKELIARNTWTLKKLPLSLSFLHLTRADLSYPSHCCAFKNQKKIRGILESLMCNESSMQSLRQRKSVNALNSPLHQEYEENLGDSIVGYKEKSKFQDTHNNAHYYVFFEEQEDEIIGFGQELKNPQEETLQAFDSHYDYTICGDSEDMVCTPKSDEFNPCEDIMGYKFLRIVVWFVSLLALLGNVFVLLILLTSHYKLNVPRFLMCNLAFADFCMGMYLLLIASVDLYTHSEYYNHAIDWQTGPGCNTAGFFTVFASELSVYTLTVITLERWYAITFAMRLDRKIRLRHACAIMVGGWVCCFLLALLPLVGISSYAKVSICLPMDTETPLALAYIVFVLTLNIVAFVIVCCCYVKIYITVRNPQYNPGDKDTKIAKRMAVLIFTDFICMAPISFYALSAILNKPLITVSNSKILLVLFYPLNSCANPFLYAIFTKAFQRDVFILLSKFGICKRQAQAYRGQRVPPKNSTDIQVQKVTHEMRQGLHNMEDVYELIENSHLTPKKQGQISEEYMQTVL
Procedure, shortened: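 Screening of the Tox21 10K collection used HEK293 cells engineered with TSHR at 800 cells per well. After a 30-min room-temperature compound exposure, HTRF cAMP reagents were added and fluorescence recorded 1 h later.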
% is scaled to controls: 0 for no effect and ±100 for the full control effect.

Nc1ccc(Cl)cc1Cl
inactive: Potency [1] | outcome [2] | Potency [3] | Potency [4] | Potency [5] | activity change, positive = activation ([6]; at 92.4 µM (top of the series)) 1.8% | Potency [7] | Potency [8] | Potency [9] | Potency [10] | Potency [11] | Potency [12] | Potency [13] | Potency [14] | Potency [15] | Potency [16] | Potency [17] | Potency [18]

C=C(C)C(=O)OCCOC(=O)C(=C)C
inactive: Potency [1] | outcome [2] | Potency [3] | Potency [4] | Potency [5] | activity change, positive = activation ([6]; at 92.4 µM (top of the series)) -0.0914% and 4.51% | Potency [7] | Potency [8] | Potency [9] | Potency [10] | Potency [11] | Potency [13] | max response [19] 7.24% and -0.024% | Potency [14] | Potency [15] | Potency [16] | Potency [17] | Potency [18]

Cc1ncc[nH]1
inactive: Potency [20] | Potency [1] | Potency [3] | Potency [4] | Potency [7] | Potency [8] | Potency [9] | Potency [10] | Potency [11] | Potency [12] | Potency [13] | max response [19] 3.53% and 2.93% | Potency [14] | Potency [15] | Potency [16] | Potency [17] | Potency [18]

Nc1ncn([C@@H]2O[C@H](CO)[C@@H](O)[C@H]2O)c(=O)n1
active: Potency [1] 13.8 µM | Potency [5] 864 nM and 1.19 µM
inactive: Potency [20] | Potency [4] | activity change, positive = activation ([6]; at 42.5 µM (top of the series)) -50.1% | activity change, positive = activation ([6]; at 92.4 µM (top of the series)) -55.9% | Potency [7] | Potency [8] | Potency [9] | Potency [10] | Potency [11] | Potency [12] | Potency [13] | max response [19] -27.7% and 4.66% | Potency [14] | Potency [15] | Potency [16] | Potency [17] | Potency [18]

CC(CCC(=O)O)(c1ccc(O)cc1)c1ccc(O)cc1
inactive: Potency [20] | Potency [1] | Potency [4] | Potency [5] | activity change, positive = activation ([6]; at 92.4 µM (top of the series)) 1.54% and 1.03% | Potency [7] | Potency [8] | Potency [9] | Potency [10] | Potency [11] | Potency [12] | Potency [13] | max response [19] -1.02% and 0.133% | Potency [14] | Potency [15] | Potency [16] | Potency [17] | Potency [18]

c1cc(N(CC2CO2)CC2CO2)ccc1OCC1CO1 (centres undefined)
inactive: Potency [20] | Potency [4] | activity change, positive = activation ([6]; at 92.4 µM (top of the series)) -51.1% and -59.2% | Potency [7] | Potency [9] | Potency [10] | Potency [11] | Potency [12] | Potency [13] | Potency [14] | Potency [15] | Potency [17] | Potency [18]
active: Potency [5] 61.2 µM and 54.5 µM | Potency [8] 24.6 µM and 21.9 µM | Potency [19] 19.5 µM and 15.5 µM

c1ccc(Nc2ccccc2)cc1
inactive: Potency [20] | Potency [1] | Potency [3] | activity change, positive = activation ([6]; at 92.4 µM (top of the series)) -73.5% and -5.69% | Potency [7] | Potency [9] | Potency [13] | max response [19] 12.7% | Potency [15]
19.5 µM (active) and inactive: Potency [8] | Potency [11]
active: Potency [19] 19.5 µM | Potency [17] 43.6 µM | Potency [18] 34.7 µM
43.6 µM (active) and inactive: Potency [10]
38.9 µM (active) and inactive: Potency [16]
27.3 µM (active) and inactive: Potency [5]
17.4 µM (active) and inactive: Potency [12]

CCC(C)CO (centres undefined)
inactive and 24.5 µM (active): Potency [8]
inactive: Potency [1] | outcome [2] | Potency [3] | Potency [4] | Potency [5] | activity change, positive = activation ([6]; at 92.4 µM (top of the series)) 1.13% and -5.81% | Potency [7] | Potency [9] | Potency [10] | Potency [11] | Potency [12] | Potency [13] | max response [19] 4.66% | Potency [14] | Potency [16]
inactive and 43.6 µM (active): Potency [17] | Potency [18]
inactive and 38.9 µM (active): Potency [15]
active: Potency [19] 24.5 µM

Clc1nc(Cl)c(Cl)c(Cl)c1Cl
43.9 µM (active) and inactive: Potency [11]
inactive: Potency [1] | outcome [2] | Potency [3] | Potency [4] | Potency [5] | activity change, positive = activation ([6]; at 92.4 µM (top of the series)) 4.58% and 5.62% | Potency [7] | Potency [8] | Potency [9] | Potency [10] | Potency [12] | Potency [13] | max response [19] 1.46% and 24.5% | Potency [14] | Potency [15] | Potency [16] | Potency [17] | Potency [18]

COc1ccc(C(=O)CC(=O)c2ccc(C(C)(C)C)cc2)cc1
inactive and 67.4 nM (active): Potency [15] | Potency [18]
29.6 µM (active) and inactive: Potency [8] | Potency [12]
inactive and 75.6 nM (active): Potency [17]
inactive: Potency [20] | Potency [1] | Potency [3] | Potency [4] | Potency [7] | Potency [9] | Potency [10] | Potency [11] | Potency [13] | Potency [14] | Potency [16]
